Results published in PubChem BioAssay (Tox21).
Inconclusive results are not listed. A call without a number means that no potency is given here. Unmarked numbers belong to inactive results. The source made the active and inactive calls. Unless noted, calls come from the whole dose curve; as a rule, active = well fitted curve in the direction sought with a large enough effect in the repeat runs; inconclusive = weak or mixed curves; inactive = no such curve, though single readings can be large; an effect the other way counts as inactive or inconclusive.

Legend:
[1] = qHTS assay to identify small molecule antagonists of the estrogen related receptor (ERR) signaling pathway - cell viability counter screen (AID 1224818); note: potency is the fitted concentration of half-maximal effect;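 note: viability measured after 17.5 h of compound exposure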
How it was run: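 ERR reporter cells plated 6 h at 37 C/5% CO2, then compounds in DMSO pin-transferred and incubated 17.5 h at 37 C. Viability read as CellTiter-Fluor fluorescence after 30 min at 37 C.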

[2] = qHTS assay to identify small molecule antagonists of the estrogen related receptor (ERR) signaling pathway (AID 1224819; note: nearly all actives have a fitted effect of over 50% in size; note: potency is the fitted concentration of half-maximal effect)
How it was run: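 ERR reporter cells were plated at 2,000 cells/well and left 6 h at 37 C/5% CO2 before pin-tool transfer of compounds in DMSO. After 18 h at 37 C, One-Glo was added and luminescence was read 30 min later at room temperature.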

[3] = qHTS assay to identify small molecule agonists of the estrogen related receptor (ERR) signaling pathway (AID 1224820)
How it was run: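 Cells: ERR line from NTP, 2,000/well. Pre-incubation 6 h, 37 C/5% CO2. Compound (DMSO) pin transfer, 18 h 37 C. One-Glo, 30 min RT, luminescence.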

[4] = tested on: estrogen-related receptor alpha (ERRalpha) with PGC-1alpha coactivator, human; assay: qHTS assay to identify small molecule antagonists of the estrogen related receptor signaling pathway with the pleiotropic PPARgamma coactivator (PGC) (AID 1224821; calls by dose curve; note: nearly all actives have a fitted effect of over 50% in size; note: potency is the fitted concentration of half-maximal effect)
How it was run: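 Luminescent read-out (One-Glo, 30 min at room temperature) following 18 h treatment of PGC/ERR cells at 37 C with compounds delivered in DMSO. Cells had settled 6 h at 37 C/5% CO2 before dosing.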

[5] = qHTS assay to identify small molecule antagonists of the estrogen related receptor signaling pathway with the pleiotropic PPARgamma coactivator (PGC) cell viability counter screen (AID 1224822; note: potency is the fitted concentration of half-maximal effect)
How it was run: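 PGC/ERR cells were seeded at 2,000 cells/well, rested 6 h at 37 C/5% CO2, then given compounds in DMSO by pin tool and incubated 17.5 h at 37 C. Viability came from CellTiter-Fluor fluorescence after 30 min.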

[6] = qHTS assay to identify small molecule agonists of the estrogen related receptor signaling pathway with the pleiotropic PPARgamma coactivator (PGC) (AID 1224823)
How it was run: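 Steps: plate PGC/ERR cells at 2,000 cells/well; incubate 6 h, 37 C/5% CO2; pin-transfer compounds (DMSO); incubate 18 h, 37 C; add One-Glo; 30 min RT; read luminescence.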

Compound	Potency [1]	Potency [2]	Potency [3]	Potency [4]	Potency [5]	Potency [6]
CNCCc1c[nH]c2ccc(O)cc12	inactive	inactive	inactive	inactive	inactive	inactive
Clc1cc(I)cc(Cl)c1NC1=NCCN1	inactive	inactive	inactive		inactive	inactive
NC(N)=NOCCC(N)C(=O)O (stereo not given)	inactive	inactive	inactive	inactive		inactive
CC(C)NP(=O)(NC(C)C)OP(=O)(NC(C)C)NC(C)C	inactive	inactive	inactive	inactive		inactive
COc1cc(C(O)CN)ccc1O (stereo not given)	inactive	inactive	inactive		inactive	inactive
Clc1ccc(N2CC3CCC(C2)N3)nn1	inactive	inactive	inactive	inactive	inactive	inactive
C[C@@H]1O[C@@H](O[C@H]2C[C@@H](O)[C@]3(CO)[C@@H]4C(CC[C@]3(O)C2)[C@@]2(O)CC[C@H]([C@@H]3COC(=O)C3)[C@@]2(C)C[C@H]4O)[C@H](O)[C@H](O)[C@H]1O (stereo not given in full)	inactive	1.19 µM (active)	inactive	3.48 µM (active)		inactive
N=C(N)c1ccc(CS(=O)(=O)F)cc1	inactive	inactive	inactive	inactive		inactive
CCCN1CC[C@@H]2c3cc(O)ccc3CC[C@@H]21	inactive	inactive	inactive	inactive	inactive	inactive
CN1CCc2cccc(Cl)c2CC1	inactive	inactive	inactive	inactive	inactive	inactive
N[C@@H](Cn1oc(=O)[nH]c1=O)C(=O)O	inactive	inactive	inactive	inactive	inactive	inactive
CC1OC1P(=O)(O)O (stereo not given)	inactive	inactive	inactive		inactive	inactive
NC(=O)c1ccc(OCC(O)CN2CC=C(c3ccc(F)cc3)CC2)cc1 (stereo not given)	inactive		inactive	inactive	inactive	inactive
CS(=N)(=O)CC[C@H](N)C(=O)O (stereo not given in full)	inactive	inactive	inactive		inactive	inactive
NNC(=O)c1ccc(O)cc1	inactive	inactive		inactive	inactive	inactive
CC(C)[C@H]1CN[C@H](C(=O)O)[C@H]1CC(=O)O	inactive	inactive			inactive	inactive
CCCN(CCC)C1CCc2cccc(O)c2C1 (stereo not given)	inactive	inactive		inactive	inactive	inactive
COc1ccc2c(c[n+](C)c3c4cc5c(cc4ccc23)OCO5)c1OC	18.1 µM (active)	9.08 µM (active)		10.6 µM (active)	5.11 µM (active)	inactive
Cn1cnc(CCN)c1	inactive	inactive			inactive	inactive
CCCN1CCC[C@@H](c2cccc(O)c2)C1	inactive	inactive		inactive		inactive
Cc1cc([C@@H]2CCCN2C)on1	inactive	inactive		inactive	inactive	inactive
C[C@H](Cc1ccc2c(c1)OC(C(=O)O)(C(=O)O)O2)NC[C@H](O)c1cccc(Cl)c1	inactive	inactive	inactive		inactive	inactive

Compound	Potency [1]	Potency [2]	Potency [3]	Potency [4]	Potency [5]	Potency [6]
CN1C2CCC1CC(OC(c1ccccc1)c1ccccc1N)C2 (stereo not given)	inactive	inactive	inactive		inactive	inactive
CCCN(CCC)[C@@H]1CCc2ccc(O)cc2C1	inactive	inactive			inactive	inactive
C#CCN[C@H](C)Cc1ccccc1	inactive	inactive		inactive	inactive	inactive
O=C1/C(=C/c2ccccc2)C[C@@]2(O)[C@H]3Cc4ccc(O)c5c4[C@@]2(CCN3CC2CC2)[C@H]1O5	8.74 µM (active)	2.37 µM (active)		2.2 µM (active)	6.19 µM (active)	inactive
NCCc1c[nH]c2ccccc12	inactive	inactive		inactive	inactive	inactive
NC(=O)c1cc(N2CC2)c([N+](=O)[O-])cc1[N+](=O)[O-]	inactive	inactive	inactive		inactive	inactive
CCCN1CCO[C@@H]2c3cc(O)ccc3OC[C@H]21	inactive	inactive	inactive		inactive	inactive
NC1CCc2cc(O)c(O)cc2C1 (stereo not given)	inactive	inactive	inactive			inactive
N[C@@]1(C(=O)O)CC[C@@H](C(=O)O)C1	inactive	inactive		inactive		inactive
C[C@]12N[C@H](Cc3ccccc31)c1ccccc12	inactive	inactive			inactive	inactive
C[N+]1(C)CCOC(O)(c2ccc(-c3ccc(C4(O)C[N+](C)(C)CCO4)cc3)cc2)C1 (stereo not given)	inactive	inactive		inactive		inactive
CCCn1c(=O)c2[nH]c(C3CCCC3)nc2n(CCCOC(=O)c2ccc(S(=O)(=O)F)cc2)c1=O	inactive	inactive		inactive		inactive
COc1ccc(CNC(=O)/C=C/c2ccc3[nH]cc(CCN(C)C)c3c2)cc1	inactive	inactive	inactive		inactive	inactive
C[C@H]1C2Cc3ccc(O)cc3[C@@]1(C)CCN2CC1CC1	inactive	inactive		inactive		inactive
CN(N=O)c1cc(O)ccc1O	inactive	inactive				inactive
NC(N)=NOCC[C@H](N)C(=O)O	inactive	inactive			inactive	inactive
CC12NC(Cc3ccccc31)c1ccccc12 (stereo not given)	inactive	inactive	inactive		inactive	inactive
CC(N)Cc1c[nH]c2ccc(O)cc12 (stereo not given)	inactive	inactive			inactive	
CC(C)NC(C)Cc1ccc(I)cc1 (stereo not given)	inactive	inactive		inactive	inactive	inactive
O=C(O)[C@@H]1CCN1	inactive	inactive		inactive	inactive	inactive
CCCN(CCC)C1Cc2cc(OC)c(OC)cc2C1	inactive	inactive		inactive	inactive	inactive
